In ChEMBL document CHEMBL4513141, “CO-ADD screening of NIH (USA) - Clinical Collection” (2021) one finds Inhibition data, which are given here for 51 molecules.

Entries with a potency or affinity are not part of this list.

A word on the Inhibition: it is the drop in the measured response relative to a control, in per cent.

The test system of one assay is Klebsiella pneumoniae. Particulars: Concentration 20 uM; ASSAY_TEST Inhibition of Bacterial Growth; detection method Absorption (OD600); MEDIA CAMHB; plate type 384well; NBS; CORNING #3640; time 18 hr.
The next assay deals with Candida albicans. Conditions: 20 µM.
The next assay has as its system Cryptococcus neoformans. Particulars: Concentration 20 uM; ASSAY_TEST Inhibition of Fungal Growth; detection method Resazurin; Absorption (OD600-OD570); plate type 384well; NBS; CORNING #3640. Background: The colour change of resazurin is a common sign of viable cells or microbes.

As to `Cc1onc(-c2ccccc2)c1-c1ccc(S(N)(=O)=O)cc1` [VALDECOXIB], the Inhibition with Klebsiella pneumoniae is 13.38%; in the assay on Candida albicans, 1.13%; in the assay with Cryptococcus neoformans, 0.76%.
On to `CC(C)(C(=O)c1cccnc1)c1cccnc1` [METYRAPONE], for which the Inhibition with Klebsiella pneumoniae was 19.17%; in the assay with Candida albicans, 2.49%; in the assay with Cryptococcus neoformans it was -9.27%.
The corresponding values for `Cl.O=C1CN2Cc3c(ccc(Cl)c3Cl)N=C2N1` [ANAGRELIDE HYDROCHLORIDE] are 18.04%, 3.23% and -6.07%.
In the same order, the values of `NC(=O)c1cnccn1` [PYRAZINAMIDE] are 10.9%, 1.92% and -9.58%.
The corresponding values for `COc1ccc(OC)c(C(O)CNC(=O)CN)c1.Cl` (stereo not drawn) [MIDODRINE HYDROCHLORIDE] are 8.37%, 2.18% and -10.49%.
Take `Cc1nc2ccccn2c(=O)c1CCN1CCC(C(=O)c2ccc(F)cc2)CC1` [PIRENPERONE]: the Inhibition in the assay with Klebsiella pneumoniae was 8.87%; in the assay on Candida albicans, 3.8%; in the assay with Cryptococcus neoformans, -7.79%.
`CN[C@@H]1[C@H](O)[C@H](NC)[C@H]2O[C@@]3(O)C(=O)C[C@@H](C)O[C@H]3O[C@@H]2[C@H]1O.Cl.Cl.Cl.O.O.O`: the results for the Inhibition with Klebsiella pneumoniae, in the assay with Candida albicans and in the assay with Cryptococcus neoformans were 37.26%, 2.22% and -1.83%, respectively.
As to `Nc1ccn([C@H]2CC[C@@H](CO)O2)c(=O)n1` [ZALCITABINE], the Inhibition was 8% in the assay with Klebsiella pneumoniae, 0.46% in the assay with Candida albicans and -0.26% with Cryptococcus neoformans.
In the same order, the values of `CC(=CCC1=C(C)C(=O)c2ccccc2C1=O)CCCC(C)CCCC(C)CCCC(C)C` (stereo not drawn) are 6.75%, 3.2% and 1.23%.
For `CC(=O)O[C@]1(C(C)=O)CC[C@H]2[C@@H]3C[C@H](C)C4=CC(=O)CC[C@]4(C)[C@H]3CC[C@@]21C` [MEDROXYPROGESTERONE ACETATE], the Inhibition in the assay on Klebsiella pneumoniae was 17.28%; in the assay with Candida albicans, 4.88%; in the assay on Cryptococcus neoformans, -5.46%.
As to `COc1ccccc1N1CCN(CC(O)COc2cccc3ccccc23)CC1` (stereo not drawn) [NAFTOPIDIL], the Inhibition in the assay with Klebsiella pneumoniae is -0.32%; in the assay with Candida albicans it was 2.55%; in the assay with Cryptococcus neoformans it was 1.21%.
The corresponding values for `CNCC(O)c1ccc(O)c(O)c1` (stereo not drawn) [RACEPINEPHRINE] are 12.35%, 4.12% and -0.68%.
In the same order, the values of `CS(=O)(=O)O.Oc1ccc(C2CNCCc3c2cc(O)c(O)c3Cl)cc1` (stereo not drawn) [FENOLDOPAM MESYLATE] are 10.68%, 1.85% and -12.04%.
In the same order, the values of `CC(=O)OCC(=O)[C@@]12OC(C)(C)O[C@@H]1C[C@H]1[C@@H]3C[C@H](F)C4=CC(=O)C=C[C@]4(C)[C@@]3(F)[C@@H](O)C[C@@]12C` [FLUOCINONIDE] are 13.39%, -0.27% and -0.92%.
Regarding `CC#C[C@]1(O)CC[C@H]2[C@@H]3CCC4=CC(=O)CCC4=C3[C@@H](c3ccc(N(C)C)cc3)C[C@@]21C` [MIFEPRISTONE], the Inhibition in the assay on Klebsiella pneumoniae was 3.7%; in the assay with Candida albicans, 3.98%; with Cryptococcus neoformans, -10.45%.
As to `Cl.NC[C@H]1CC[C@H](C(=O)Oc2ccc(CCC(=O)O)cc2)CC1` [CETRAXATE HYDROCHLORIDE], the Inhibition was 11.26% in the assay with Klebsiella pneumoniae, 4.33% in the assay on Candida albicans and -5.7% in the assay on Cryptococcus neoformans.
The corresponding values for `Cc1ccc(S(=O)(=O)NC(=O)NN2CCCCCC2)cc1` [TOLAZAMIDE] are -1.58%, -0.09% and -7.48%.
In the same order, the values of `CN(C)CC[C@@H](c1ccc(Br)cc1)c1ccccn1.O=C(O)/C=C\C(=O)O` [DEXBROMPHENIRAMINE MALEATE] are -0.14%, 1.43% and -3.8%.
The corresponding values for `CC(=O)O[C@@]12CO[C@@H]1C[C@H](O)[C@@]1(C)C(=O)[C@H](O)C3=C(C)[C@@H](OC(=O)[C@H](O)[C@@H](NC(=O)OC(C)(C)C)c4ccccc4)C[C@](O)([C@@H](OC(=O)c4ccccc4)[C@H]21)C3(C)C` are 11.64%, 1.38% and -6.01%.
For the molecule `O=C1c2c(O)cc(O)cc2O[C@H](c2ccc(O)c(O)c2)[C@@H]1O`, the Inhibition is 9.75% with Klebsiella pneumoniae, 3.45% with Candida albicans and -8.67% in the assay on Cryptococcus neoformans.
In the same order, the values of `CC12CC3CC(C)(C1)CC(N)(C3)C2.Cl` [MEMANTINE HYDROCHLORIDE] are 12.73%, 4.09% and -0.08%.
In the same order, the values of `O=c1[nH]c(=O)n(C2CCCO2)cc1F` (stereo not drawn) [TEGAFUR] are 13.49%, 3.66% and -3.75%.
The corresponding values for `CC[C@@H]1C(=O)OC[C@@H]1Cc1cncn1C.Cl` [PILOCARPINE HYDROCHLORIDE] are 13.79%, 2.29% and -1.97%.
Take `Cc1nccn1CC1CCc2c(c3ccccc3n2C)C1=O` (stereo not drawn) [ONDANSETRON]: the values for the Inhibition in the assay with Klebsiella pneumoniae, in the assay on Candida albicans and in the assay on Cryptococcus neoformans were 11.11%, 4.72% and -0.32%, respectively.
In the same order, the values of `O=C(O)c1cc2ccccc2c(Cc2c(O)c(C(=O)O)cc3ccccc23)c1O.OCCOCCN1CCN(C(c2ccccc2)c2ccc(Cl)cc2)CC1` [HYDROXYZINE PAMOATE] are 14.51%, 5.15% and 7.04%.
In the same order, the values of `Nc1nc2c(ncn2COC(CO)CO)c(=O)[nH]1` [GANCICLOVIR] are 11.05%, 0% and -0.42%.
The corresponding values for `CC(C)(S)C(N)C(=O)O` (stereo not drawn) [DL-PENICILLAMINE] are 8.23%, 3.66% and -9.16%.
As for `COc1cc2nc(N3CCN(C(=O)C4CCCO4)CC3)nc(N)c2cc1OC` (stereo not drawn) [TERAZOSIN], the results for the Inhibition in the assay on Klebsiella pneumoniae, in the assay on Candida albicans and in the assay on Cryptococcus neoformans were 3.6%, 3.05% and 0.02%, respectively.
In the same order, the values of `CC(C)[C@H](N)C(=O)OCCOCn1cnc2c(=O)nc(N)[nH]c21.Cl` [VALACYCLOVIR HYDROCHLORIDE] are 6.23%, 3.14% and -5.07%.
The corresponding values for `O=C([O-])c1cc(=O)c2c(OCC(O)COc3cccc4oc(C(=O)[O-])cc(=O)c34)cccc2o1.[Na+].[Na+]` [CROMOLYN SODIUM] are 6.64%, 2.62% and 0.69%.
Consider `CCS(=O)(=O)CCn1c([N+](=O)[O-])cnc1C` [TINIDAZOLE], for which the Inhibition in the assay on Klebsiella pneumoniae was 6.48%; in the assay on Candida albicans it was 4.29%; in the assay with Cryptococcus neoformans it was -11.27%.
In the same order, the values of `Cc1cn([C@H]2C=C[C@@H](CO)O2)c(=O)[nH]c1=O` [STAVUDINE] are 14.08%, 2.99% and 0.51%.
In the same order, the values of `O=C1CCC(N2C(=O)c3ccccc3C2=O)C(=O)N1` (stereo not drawn) [THALIDOMIDE] are 3.28%, 3.62% and -0.8%.
The corresponding values for `CC(C)(C)NC(=O)[C@@H]1C[C@@H]2CCCC[C@@H]2CN1C[C@@H](O)[C@H](Cc1ccccc1)NC(=O)[C@H](CC(N)=O)NC(=O)c1ccc2ccccc2n1.CS(=O)(=O)O` [SAQUINAVIR MESYLATE] are 4.6%, 4.21% and -6.99%.
Consider `CC(C)NCC(O)COc1ccc(CCOCC2CC2)cc1.Cl` (stereo not drawn) [BETAXOLOL HYDROCHLORIDE], for which the Inhibition with Klebsiella pneumoniae was 15.59%; with Candida albicans it was 2.88%; in the assay with Cryptococcus neoformans, -9.53%.
In the same order, the values of `O=C1Nc2ccc(Cl)cc2[C@@](C#CC2CC2)(C(F)(F)F)O1` [EFAVIRENZ] are -2.99%, 3.86% and -5.8%.
Turning to `Cc1cccc(C)c1OCC(C)N.Cl` (stereo not drawn) [MEXILETINE HYDROCHLORIDE], the Inhibition in the assay with Klebsiella pneumoniae is 13.5%; with Candida albicans, 3.72%; with Cryptococcus neoformans, -0.12%.
In the case of `C[C@]12C[C@H](O)[C@H]3[C@@H](CCC4=CC(=O)CC[C@@]43C)[C@@H]1CC[C@@H]2C(=O)CO` [CORTICOSTERONE], the Inhibition in the assay on Klebsiella pneumoniae is 17.2%; in the assay on Candida albicans, 2.69%; in the assay on Cryptococcus neoformans, -3.25%.
In the same order, the values of `NC(N)=Nc1nc(CSCC/C(N)=N/S(N)(=O)=O)cs1` [FAMOTIDINE] are 2.4%, 3.01% and -2.8%.
In the same order, the values of `Cn1nnc2c(C(N)=O)ncn2c1=O` [TEMOZOLOMIDE] are 7.88%, 1.91% and -1.17%.
In the same order, the values of `CC(N/C(=N\C#N)Nc1ccncc1)C(C)(C)C.O` (stereo not drawn) are 0.13%, 1.29% and -6.76%.
`CC(COc1ccccc1Cc1ccccc1)N1CCCCC1.O=P(O)(O)O` (stereo not drawn): the Inhibition with Klebsiella pneumoniae amounted to 14.21%; in the assay with Candida albicans it was 3.69%; in the assay with Cryptococcus neoformans it was 0.43%.
Consider `CC(N)(Cc1ccc(O)c(O)c1)C(=O)O` (stereo not drawn) [METHYLDOPA (RACEMIC)], for which the Inhibition turned out to be 2.57% in the assay with Klebsiella pneumoniae, 3.32% in the assay on Candida albicans and 7.73% in the assay with Cryptococcus neoformans.
On to `CC(C)(C)NC(=O)[C@H]1CC[C@H]2[C@@H]3CC[C@H]4NC(=O)C=C[C@]4(C)[C@H]3CC[C@]12C` [FINASTERIDE], for which the Inhibition with Klebsiella pneumoniae is -7.24%; with Candida albicans it was 0.68%; in the assay on Cryptococcus neoformans it was -1.89%.
In the case of `CCCc1c(OCCCCc2nnn[nH]2)ccc(C(C)=O)c1O` [TOMELUKAST], the figures for the Inhibition in the assay on Klebsiella pneumoniae, in the assay on Candida albicans and with Cryptococcus neoformans were 5.45%, 4.49% and 3.29%, respectively.
With `CC[C@]1(O)C[C@@H]2CN(CCc3c([nH]c4ccccc34)[C@@](C(=O)OC)(c3cc4c(cc3OC)N(C)[C@H]3[C@@](O)(C(N)=O)[C@H](O)[C@]5(CC)C=CCN6CC[C@]43[C@@H]65)C2)C1.O=S(=O)(O)O` [VINDESINE SULFATE], the Inhibition in the assay on Klebsiella pneumoniae was 6.96%; with Candida albicans, 3.45%; in the assay with Cryptococcus neoformans, 0.45%.
The corresponding values for `CC(C)NCC(O)COc1ccc(COCCOC(C)C)cc1.CC(C)NCC(O)COc1ccc(COCCOC(C)C)cc1.O=C(O)/C=C/C(=O)O` (stereo not drawn) [BISOPROLOL FUMARATE] are 12.19%, 0.23% and -4.67%.
For `C[C@]12CC[C@@H]3c4ccc(O)cc4CC[C@H]3[C@@H]1CC[C@@H]2O` [ESTRADIOL], the results for the Inhibition with Klebsiella pneumoniae, in the assay on Candida albicans and in the assay on Cryptococcus neoformans were 5.27%, 5.91% and -4.05%, respectively.
The corresponding values for `C[C@H]1O[C@@H](O[C@H]2[C@@H](O)C[C@H](O[C@H]3[C@@H](O)C[C@H](O[C@H]4CC[C@@]5(C)[C@H](CC[C@@H]6[C@@H]5C[C@@H](O)[C@]5(C)C(C7=CC(=O)OC7)CC[C@]65O)C4)O[C@@H]3C)O[C@@H]2C)C[C@H](O)[C@@H]1O` (stereo partly drawn) are 10.13%, 4.95% and -6%.
In the same order, the values of `CCc1c(C)[nH]c2c1C(=O)C(CN1CCOCC1)CC2.Cl` (stereo not drawn) [MOLINDONE HYDROCHLORIDE] are -0.12%, 3.99% and 6.64%.
The corresponding values for `CC[C@H](C)C(=O)O[C@H]1CCC=C2C=C[C@H](C)[C@H](CC[C@@H]3C[C@@H](O)CC(=O)O3)[C@H]21` [MEVASTATIN] are 5.3%, 24.7% and -2.39%.
